Bioassay records: PubChem BioAssay, National Center for Advancing Translational Sciences (NCATS)
Only some compounds are listed: those with a hit (about 17% of all), similar ones and a draw of the others.
DT40 TDP1 CPT: qHTS for Inhibitors of human tyrosyl-DNA phosphodiesterase 1 (TDP1): qHTS in cells in presence of CPT; chicken DT40 Tdp1-/-;hTDP1 cells + 20 nM CPT, ATP luminescence, 48 h; Potency, µM (titrated, usually from 46.2 µM), for inactives: top-dose activity change, negative = growth inhibition, actives largely listed as inhibitors; 420,000 tested, 12% active; AID 686979, 2013; note: % is set by controls: 0 for no effect and ±100 for the full control effect; nearly all actives have a fitted effect of over 55% in size
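Chicken DT40 Tdp1-/- cells complemented with human TDP1, 400 cells/well, exposed to compounds plus 20 nM camptothecin for at least 48 h at 37 C; viability read as ATP content by CellTiter-Glo luminescence.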
HT1080NT lethal: qHTS for induction of synthetic lethality in tumor cells producing 2HG: qHTS for the HT-1080-NT fibrosarcoma cell line. HT-1080-NT fibrosarcoma viability, CellTiter-Glo ATP luminescence, 48 h. Potency, µM (highest dose often 46.1 µM), inactives show at the highest dose activity, negative = less viability, usual class: cytotoxic. 360,000 tested, 1.6% active. AID 686970, 2013;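 note: NT is the 2HG producing partner of a matched IDH1 knockdown line; 0% = DMSO-treated cells and -100% = media-only wells without cells; nearly all actives have a fitted effect of over 55% in size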
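Luminescent CellTiter-Glo readout after 48 hours of compound exposure at 37 degrees C defined viability of HT-1080-NT cells. Activity was normalized to DMSO wells and cell-free media wells; concentration-response curves were fitted and assigned curve classes.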
DT40 TDP1 no CPT: qHTS for Inhibitors of human tyrosyl-DNA phosphodiesterase 1 (TDP1): qHTS in cells in absence of CPT; DT40 Tdp1-/- hTDP1 cells, no CPT, ATP luminescence, 48 h; Potency, µM (titrated, usually from 46.2 µM), for inactives: at the highest dose activity change, negative = growth inhibition, actives largely listed as inhibitors; 420,000 tested, 15% active; note: % is set by controls: 0 for no effect and ±100 for the full control effect; nearly all actives have a fitted effect of over 55% in size
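Luminescent ATP content (CellTiter-Glo) served as the growth readout. Knockout chicken DT40 cells expressing human TDP1 were exposed to compounds without camptothecin for a minimum 48 hr at 37 °C.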
HT1080 IDH1KD tx: qHTS for induction of synthetic lethality in tumor cells producing 2HG: qHTS for the HT-1080-IDH1KD cell line; HT-1080 IDH1 knockdown viability, ATP luminescence, 48 h; Potency, µM (doses to about 46.1 µM), without a hit: at the highest dose activity, negative = toxicity, hits mostly cytotoxic; 360,000 tested, 2% active;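 note: 0% = DMSO wells and -100% = cell-free medium wells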
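CellTiter-Glo luminescence after 48 h compound exposure at 37 degrees C of IDH1-knockdown HT-1080 cells in 5% FBS RPMI. %Activity scaled between DMSO wells and cell-free media wells, with curves fitted and assigned curve classes.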
TGFb SMAD3 inh: qHTS for Inhibitors of TGF-b | Potency, µM (doses to about 46.1 µM), inactives show at the top dose activity, negative = inhibition, usual class: inhibitors | HepG2 CAGA-GFP TGF-b/SMAD3 reporter, GFP fluorescence, 18 h; TGF-beta stimulated, 500 pg/mL final | 410,000 tested, 1.2% active; note: % is set by controls: 0 for no effect and ±100 for the full control effect; nearly all actives have a fitted effect of over 65% in size
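Smad-responsive CAGA-GFP expression was quantified in HEPG2 cells exposed to compounds and 500 pg/mL final TGF-beta for 18 h at 37 degrees C; unstimulated wells defined full inhibition.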
HepG2 viability: qHTS for Inhibitors of TGF-b: Cytotox Counterscreen. HepG2 CAGA-GFP viability, ATP luminescence, 18 h. Potency, µM (top dose mostly 46.1 µM), for the others: top-dose activity change, negative = cytotoxicity, hits mostly cytotoxic. 410,000 tested, 0.76% active. AID 588856, 2011
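CellTiter-Glo luminescence gave cytotoxicity after 18 hours at 37 degrees C. The cells were HepG2 CAGA-GFP in 1% FBS DMEM, stimulated with 500 pg/mL TGF-beta after compound addition. %Activity was normalised to no-cell wells (complete cell-killing) and DMSO (no toxicity), and curves were fitted and classified.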
* hit, by the source's call; u = inconclusive; x = no result shown. Calls come from the whole dose curve; as a rule, active = well fitted curve in the direction sought with a large enough effect; inconclusive = small, poorly fitted or top-dose-only effect, or another doubt; inactive = no such curve, though single readings can be large; an effect the other way counts as inactive or inconclusive. Potency is the fitted concentration of half-maximal effect.

SMILES	DT40 TDP1 CPT	HT1080NT lethal	DT40 TDP1 no CPT	HT1080 IDH1KD tx	TGFb SMAD3 inh	HepG2 viability
CCOc1ccc(S(=O)(=O)Nc2cc(NS(=O)(=O)c3ccc(OCC)cc3)cc(C(=O)O)c2)cc1	17%	-2%	9%	-2%	-12%	-7%
Cc1cccc(-n2c(C)cc(/C=C3\NC(=O)NC3=O)c2C)c1	u	u	u	u	0%	-3%
COC(=O)CCC(C)C1CCC2C3CCC4CC(O)CCC4(C)C3CC(O)C12C (stereo not drawn)	13µM*	u	21µM*	u	u	-89%
CC1(OC(=O)CCc2ccccc2)C(=O)C=C2C=C(c3ccc(C#N)cc3)N(C3CCCCC3)C=C2C1=O (stereo not drawn)	26µM*	5%	u	-11%	-14%	-15%
O=C(CCc1nnc2ccc(N3CCC4(CC3)OCCO4)nn12)NCc1ccc(F)cc1	-4%	-1%	-24%	0%	-5%	-4%
O=C(CCCn1c2ccccc2c(=O)c2ccccc21)Nc1ccc(F)cc1Cl	u	x	u	x	-2%	-2%
Cc1ccc(S(=O)(=O)N2[C@H](CC(=O)c3cccs3)OC[C@@H]2C)cc1	u	9%	23µM*	15%	x	x
O=c1oc2ccccc2c(Nc2ccc3ccccc3c2)c1[N+](=O)[O-]	15µM*	u	u	u	0%	-33%
O=C(Nc1ccc2nc(SCC(=O)N3CCOCC3)sc2c1)c1cccc(F)c1	23µM*	x	21µM*	x	0%	-31%
Cc1cc(=O)oc2cc(OCC(=O)Nc3ccc(CN4CCOCC4)cc3)ccc12	u	14%	-27%	24%	10%	9%
Clc1ss/c(=N\c2ccccn2)c1Cl	-13%	8%	-15%	11%	0%	-8%
O=C(N/N=C/C(Cl)=C\c1ccccc1)c1cnccn1	18µM*	-3%	21µM*	15%	-5%	-5%
COc1ccc(N2CCN(C(=O)CCc3c(C)nc4c(-c5ccccc5)c(C)nn4c3C)CC2)cc1	23µM*	x	18µM*	x	u	-14%
CCc1ccc(NC(=O)CSc2nc3n[nH]c(C)c3c(=N)n2-c2ccc(C)cc2)cc1	6.5µM*	x	3.7µM*	x	0%	-50%
O=C(NCc1cccc(Cl)c1)c1ccc(-n2cncn2)c2ccoc12	16µM*	1%	u	-3%	21%	-11%
CCN(CC)c1ccc(/C=N/NC(=O)Nc2ccccc2)cc1	u	u	u	u	u	-67%
CSc1ccc(Cl)c(C(=O)N2CCOc3ccccc32)c1	18µM*	-17%	16µM*	-11%	u	-21%
O=C(Nc1ccc(Br)cc1)c1cccc(C(=O)Nc2ccc(Br)cc2)c1	u	x	21µM*	x	-12%	-33%
CCc1ccc2c(CN(C)Cc3ccc(OC(F)F)c(OC)c3)cc(=O)oc2c1	18µM*	-1%	u	-6%	9%	2%
Cc1ccc(Cl)cc1N1CCN(C(=O)CN(C2CCCCC2)S(C)(=O)=O)CC1	15µM*	-7%	8.2µM*	21µM*	0%	-13%
CCc1cc(=O)oc2c3c(cc(OCC(=O)NCc4ccco4)c12)OC(C)(C)CC3	u	-8%	u	-6%	u	-3%
COc1ccc(CNC(=O)COC(=O)c2c(-c3c(F)cccc3Cl)noc2C)cc1OC	u	-6%	u	4%	6%	1%
Cc1ncc(CO)c2c1Oc1nc(-c3ccccc3)nc(SCC(=O)Nc3cccc(C(F)(F)F)c3)c1C2	6.5µM*	x	4.6µM*	x	u	-12%
Cc1cccc2c(C(O)c3c[nH]c4c(C)cccc34)c[nH]c12	u	x	u	x	-19%	2%
COc1ccccc1NC(=S)NCc1ccc(S(N)(=O)=O)cc1	-8%	23%	-21%	5%	4%	1%
SMILES	DT40 TDP1 CPT	HT1080NT lethal	DT40 TDP1 no CPT	HT1080 IDH1KD tx	TGFb SMAD3 inh	HepG2 viability
CN(C)c1ccc(CNS(=O)(=O)c2ccc3[nH]c4c(c3c2)CCCCC4)cc1	x	x	x	x	u	-41%
Cc1c(N/N=C(\C#N)C(=O)c2ccccc2)c(=O)n(-c2ccccc2)n1C	2.9µM*	-22%	3.3µM*	u	1%	0%
Cc1ccc(SCC(=O)N2c3ccccc3Sc3ccccc32)cc1	u	-9%	u	-12%	u	1%
CCOc1ccc(-c2cncc3nccn23)cc1	-22%	u	-26%	14%	3%	-1%
O=C(COc1ccccc1)NNC(=S)NC(=O)c1ccccc1	u	u	u	-4%	-8%	-10%
CSc1cccc(NC(=O)c2cnccn2)c1	5%	13%	-4%	16%	1%	3%
Fc1ccccc1/C=N/Nc1ncnc2ccccc12	6.5µM*	-7%	15µM*	u	u	-47%
COc1ccc(/C=N/Nc2cc(C)nc(-n3nc(C)cc3C)n2)c(OC)c1	1.5µM*	u	1.6µM*	9.2µM*	u	1%
O=C1CC(c2ccncc2)c2cc3c(cc2N1)OCCO3 (stereo not drawn)	5%	-4%	-3%	-6%	16%	-2%
Cn1cnc(C(=O)NCc2ccc(CNC(=O)OC(C)(C)C)cc2)c1C(=O)NCc1ccc(CNC(=O)OC(C)(C)C)cc1	21µM*	-16%	u	-19%	u	12%
